PubChem BioAssay AID504467 (National Center for Advancing Translational Sciences (NCATS), 2011)
Out of some 330,000 compounds screened, about 7,700 (2.3%) were called active. Inconclusive results (about 26%) are left out. The call rests on the fitted dose curve; in most records, active means well fitted inhibition curve with a large enough effect; inconclusive means small, poorly fitted or top-dose-only effect, or effect the other way; inactive means flat fitted curve, though single readings scatter. Shown is part of a subset that was picked to be rich in actives.

Experiment: qHTS screen for small molecules that inhibit ELG1-dependent DNA repair in human embryonic kidney (HEK293T) cells expressing luciferase-tagged ELG1; further: nearly all actives have a fitted effect of over 55% in size
Conditions: HEK293T ELG1-luciferase reporter, luminescence, 16 h, DNA damage induced by 5-fluorouridine; series mostly up to 46.1 µM; activity change, negative = inhibition: at the top concentration
Method in brief: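 Luminescence from the luciferase reporter, measured 30 min after ONE-Glo reagent at room temperature, was the read-out. Beforehand, 2,000 cells per well were exposed for 16 hr at 37 °C to 5-fluorouridine together with compound or vehicle.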
On the % scale 0 is the no-effect control and ±100 the full control effect; potency means the concentration at half of the fitted maximal effect.

| Structure (SMILES) | activity change, negative = inhibition | Potency |
| --- | --- | --- |
| COc1ccc(NC(=O)CC2SC(N3CCCCC3)=NC2=O)cc1OC (stereo not given) | 27.7% (inactive) |  |
| CCOC(=O)C1=CN(Cc2ccc(Br)cc2)S(=O)(=O)N(C)C1C (stereo not given) | 5.04% (inactive) |  |
| Cc1ccc(NC(=O)CCC(=O)N2CCC(c3ccccc3)=N2)cc1S(=O)(=O)N1CCCCC1 | 18.5% (inactive) |  |
| CN(c1ccccc1)S(=O)(=O)c1ccc(Cl)c(C(=O)OCC(=O)NCc2ccco2)c1 | 10.8% (inactive) |  |
| CCOC(=O)c1cccc(NC(=O)C2CCN(c3ncnc4c3nc3n4CCCCC3)CC2)c1 |  | 0.461 µM (active) |
| O=C(NCCN1CCOCC1)c1cccc(S(=O)(=O)Nc2ccc(F)cc2)c1 | 4.32% (inactive) |  |
| COc1cccc(-c2nc(CS(=O)(=O)CC(=O)NCCc3ccc(OC)c(OC)c3)c(C)o2)c1 | -23.3% (inactive) |  |
| COc1ccc(C(=O)NCc2ccc(Cl)cc2)cc1S(=O)(=O)N1CCCC1 | -24.7% (inactive) |  |
| O=c1c2c(ncn1Cc1ccccc1)nc1n2CCC1 | 2.62% (inactive) |  |
| CCC(=O)Nc1ccc2c(c1)nc(CCN1CCN(c3ccccn3)CC1)n2C | -15.2% (inactive) |  |
| CCc1nnc(NC(=O)C2CCN(C(=O)c3ccccc3C)CC2)s1 | -0.619% (inactive) |  |
| O=C(CCc1nc(-c2ccccc2)no1)Nc1cccc(C(=O)NC2CC2)c1 | -26.2% (inactive) |  |
| CCOC(=O)[C@H]1[C@H]2COc3ccc(Cl)cc3[C@@H]2N2C(=O)c3cc(C)ccc3NC(=O)[C@@]12C | -23.2% (inactive) |  |
| CCCCn1c(N)c(N(CCOC)C(=O)c2oc3ccc(OC)cc3c2C)c(=O)[nH]c1=O | 12.6% (inactive) |  |
| FC(F)(F)c1ccc2c3n(nc2c1)CCN=C3c1ccc(Cl)cc1 | 20% (inactive) |  |
| CCOC(=O)C1CCN(Cc2c(C(=O)N3CCOCC3)nc3c(C)cccn23)CC1 | -5.05% (inactive) |  |
| COc1ccc(NS(=O)(=O)c2cc(NC(=O)C3CCCCC3)ccc2N2CCOCC2)cc1 |  | 20.6 µM (active) |
| CCN(C[C@H]1N[C@@](Cc2ccccc2)(C(=O)OC)[C@H]2C(=O)N(Cc3ccccc3)C(=O)[C@@H]12)C(=O)c1ccc(C)cc1 | 0.138% (inactive) |  |
| Cc1ccc(C)c(-c2nnc(NC(=O)CS(=O)(=O)c3ccccc3)o2)c1 | -2.86% (inactive) |  |
| C/C(=N\NC(=O)CNc1cccc2ccccc12)c1ccc(Br)s1 | 6.87% (inactive) |  |
| COc1ccc(/C=C(/NC(=O)c2ccccc2)C(=O)Nc2cccc(C(=O)O)c2)cc1 | -13.3% (inactive) |  |
| COc1ccc(C=C(C#N)C#N)c(CSc2ccccn2)c1 | -6.6% (inactive) |  |
| O=C(CSc1nc2ccc(Nc3nc(N4CCOCC4)nc(N4CCOCC4)n3)cc2s1)NCc1ccco1 |  | 2.59 µM (active) |
| CC1CC(=NNC(=O)C2COc3ccccc3O2)CC(C)(C)C1 (stereo not given) | 25.5% (inactive) |  |
| Fc1ccccc1/C=C1\CCCC2=C1Nc1ncnn1C2c1ccccc1F (stereo not given) |  | 18.4 µM (active) |

| Structure (SMILES) | activity change, negative = inhibition | Potency |
| --- | --- | --- |
| CCc1cc2c(NC(Cc3ccccc3)C(=O)O)ncnc2s1 (stereo not given) | 2.07% (inactive) |  |
| CC(C(=O)Nc1ccc(O)c(C(=O)O)c1)N1C(=O)/C(=C/c2cccs2)SC1=S (stereo not given) | 10.8% (inactive) |  |
| Cn1c(Cc2cccc3ccccc23)nnc1SCC(=O)N1CCN(c2cccc(Cl)c2)CC1 |  | 18.4 µM (active) |
| Clc1ccc(C[n+]2cc(-c3ccccc3)n3c2CCC3)cc1 |  | 2.91 µM (active) |
| Cc1c(O)c(C)c2c(c1O)C(=O)C[C@@H](c1ccccc1)O2 | 20.9% (inactive) |  |
| COc1ccc(CCNC(=O)CSc2nc3[nH]ncc3c(=O)n2-c2cccc(C(F)(F)F)c2)cc1OC | -14.2% (inactive) |  |
| O=C(c1cccs1)N(Cc1cc2ccccc2[nH]c1=O)CC1CCCO1 (stereo not given) | 18.7% (inactive) |  |
| CC(CCc1ccccc1)NC(=O)c1cnc(Cl)c(Cl)c1 (stereo not given) | -6.26% (inactive) |  |
| Cc1sc2ncnc(N3CCC(C(=O)Nc4ccc(F)cc4Cl)CC3)c2c1C |  | 20.6 µM (active) |
| N#Cc1c(NC(=O)CSc2nc3ccccc3c(=O)n2Cc2ccco2)sc2c1CCCC2 | -11.7% (inactive) |  |
| CN(CC1CCCO1)S(=O)(=O)c1ccc(C(=O)Nc2ccc([N+](=O)[O-])cc2)cc1 (stereo not given) |  | 1.83 µM (active) |
| CCN(CC)c1ccc(/C=N/NC(=O)c2cnccn2)c(O)c1 |  | 1.46 µM (active) |
| CN(C)C(=O)CCc1ccc2c3c([nH]c2c1)[C@]1(C)[C@@H](C(=O)N2CCCCC2)C[C@H](CC(=O)NCCC2=CCCCC2)C(=O)N1CC3 | 1.15% (inactive) |  |
| CCOC(=O)c1c(C)[nH]c(C)c1S(=O)(=O)N(C)CC(=O)Nc1ccccc1C | 2.89% (inactive) |  |
| Cc1ccn2c(=O)c(NC(=O)c3cccc4ccccc34)c(C)nc2c1 |  | 5.17 µM (active) |
| COc1ccc(N(Cc2ccc(N(C)C)cc2)C(=O)c2ccc(S(C)(=O)=O)cc2)cc1 | 8.66% (inactive) |  |
| Cc1ccc(NC(=O)CN(C)C(=O)c2ccc(Cl)c(S(=O)(=O)NCc3ccco3)c2)cc1 | -3.5% (inactive) |  |
| COc1ccc2cc(S(=O)(=O)Nc3ccccn3)ccc2c1 | -4.39% (inactive) |  |
| CCOC(=O)N1CCN(Cc2nnc(-c3ccccc3Cl)o2)CC1 | 8.04% (inactive) |  |
| Cc1ccc(N2CCN(c3ccc([N+](=O)[O-])cn3)CC2)c(C)c1 | -15.6% (inactive) |  |
| Cc1ccc(C(=O)Nc2nnc(C3=COCCO3)o2)cc1C | 4.93% (inactive) |  |
| O=C(COC(=O)CCCN1C(=O)c2cccc3cccc(c23)C1=O)NC1CCS(=O)(=O)C1 (stereo not given) | 16.1% (inactive) |  |
| Cc1ccc(C)c(N2CCN(C(=O)CCCCCn3c(=S)[nH]c4ccc(N5CCOCC5)cc4c3=O)CC2)c1 |  | 5.8 µM (active) |
| CC1(c2ccc3ccccc3c2)NC(=O)N(CC(N)=O)C1=O (stereo not given) | -0.705% (inactive) |  |
| Cc1cc(OCC(=O)NCC(O)c2ccccc2)c2c(C)c(C)c(=O)oc2c1 (stereo not given) | 3.77% (inactive) |  |

| Structure (SMILES) | activity change, negative = inhibition | Potency |
| --- | --- | --- |
| COc1ccc2nc(Nc3nc(-c4cc5ccccc5oc4=O)cs3)sc2c1 |  | 3.66 µM (active) |
| Cc1ccc(S(=O)(=O)N2CCC(C)CC2)cc1C(=O)NCc1ccccn1 | -0.498% (inactive) |  |
| COc1cc2c(cc1OC)CN(C(=O)c1cc(=O)c3ccccc3o1)CC2 |  | 8.2 µM (active) |
| Cc1ccc(S(=O)(=O)NCC2CCC(C(=O)N3CCOCC3)CC2)cc1 (stereo not given) | 12.9% (inactive) |  |
| COc1ccc(C)cc1NC(=O)CN1c2cccc3cccc(c23)S1(=O)=O | -27.2% (inactive) |  |
| COc1ccc(C(=O)COC(=O)c2ccc([N+](=O)[O-])s2)cc1OC | 12.6% (inactive) |  |
| COc1ccc(C(CNC(=O)c2ccc(NS(=O)(=O)c3ccc(F)c(C)c3)cc2)N(C)C)cc1 (stereo not given) | 14.9% (inactive) |  |
| CCN1C(=O)[C@@H]2[C@@H](c3ccc(-c4ccccc4)cc3)N3CCCC[C@@]3(C(=O)OC)[C@@H]2C1=O | -15.9% (inactive) |  |
| CCOc1ccc(N=Cc2c(O)n(-c3cccc(C)n3)c(=O)c3ccccc23)cc1 | -23.9% (inactive) |  |
| Cc1oc2c(c1C(=O)N1CCOCC1)C(=O)c1ccccc1C2=O |  | 4.61 µM (active) |
| CC1Cc2ccccc2N1C(=O)CSc1nnc(-c2ccc(S(=O)(=O)N3CCCCC3)cc2)o1 (stereo not given) | -1.63% (inactive) |  |
| COc1ccc(OCCCON2C(=O)c3ccccc3C2=O)cc1 | 22.7% (inactive) |  |
| Nc1nc(-c2sc3nc4c(cc3c2N)CCCC4)nc(N2CCOCC2)n1 |  | 6.51 µM (active) |
| C=CCN1CN(S(=O)(=O)c2ccc(OC)cc2)c2nc3ccccc3nc21 | 4.11% (inactive) |  |
| Cc1cccc(OCC(O)Cn2c(N3CCCCC3)nc3c2c(=O)[nH]c(=O)n3C)c1 (stereo not given) | -12.2% (inactive) |  |
| COc1ccc2nc(/N=C(\N)NC(=O)Nc3ccccc3)nc(C)c2c1 | -16.6% (inactive) |  |
| O=C(Cc1ccccc1Cl)N1CCN(c2ccccn2)CC1 | -17.5% (inactive) |  |
| O=C(NCC(F)(F)F)Nc1nnc(C(F)(F)F)s1 |  | 18.4 µM (active) |
| O=S(=O)(NCC1CN(S(=O)(=O)c2ccc3c(c2)OCCO3)C1)c1c(F)cccc1F | 19.5% (inactive) |  |
| COc1ccc(NC(C)=O)cc1NC(=O)CN1CCN(C2c3ccccc3-c3ccccc32)CC1 |  | 0.92 µM (active) |
| COc1cccc(OCC(O)CN2CCN(CCO)CC2)c1 (stereo not given) | 14.2% (inactive) |  |
| COc1ccc(C(=O)CC(=O)C(=O)Nc2cc([N+](=O)[O-])ccc2OC)cc1 | 22.3% (inactive) |  |
| NS(=O)(=O)c1ccc(NC(=O)COC(=O)c2ccc(Cl)nc2)cc1 | -19.1% (inactive) |  |
| Cc1cc(N/N=C/c2ccccc2F)c2ccccc2n1 | 4.96% (inactive) |  |
| CCCCNc1nc2c(c(=O)[nH]c(=O)n2C)n1CCOc1ccccc1 | -13.5% (inactive) |  |

| Structure (SMILES) | activity change, negative = inhibition | Potency |
| --- | --- | --- |
| Nc1ncnc2c1ncn2[C@@H]1O[C@H](CNCc2cccn2-c2nccs2)[C@@H](O)[C@H]1O | 17.2% (inactive) |  |
| COc1cc(C(=O)NCc2ccncc2)cc(Br)c1OCc1ccccc1 |  | 14.6 µM (active) |
| CC1=NN(Cc2ccccc2)C(=O)/C1=C/c1ccc(N(C)C)cc1 | 12.1% (inactive) |  |
| Cc1ncn(C23CC4CC(CC(O)(C4)C2)C3)n1 | 3.68% (inactive) |  |
| Cc1c(NC(=O)CN(C)CC(=O)Nc2ccc(F)c(F)c2F)c(=O)n(-c2ccccc2)n1C | -1.81% (inactive) |  |
| COc1ccc(-n2c(SCC(=O)Nc3sc4c(c3C#N)CCCC4)nnc2-c2ccc(O)cc2)cc1 |  | 18.4 µM (active) |
| Cc1cc(C)cc(NC(=O)C(c2ccccc2)N2CCN(CC(=O)N3CCCC3)CC2)c1 (stereo not given) | 0.225% (inactive) |  |
| CCn1c2ccccc2c2cc(NC(=O)COC(=O)c3cc(S(=O)(=O)N4CCCCC4)ccc3Cl)ccc21 | 18.2% (inactive) |  |
| CCc1ccc(NC(=O)CSc2nnc(-c3cnccn3)n2Cc2ccco2)cc1 | -6.25% (inactive) |  |
| COC(=O)COc1ccc2oc(=O)cc(C)c2c1 | 5.41% (inactive) |  |
| COC(=O)C(C)Sc1nc2c(c(=O)n(C)c(=O)n2C)n1Cc1cccc(C)c1 (stereo not given) | 5.21% (inactive) |  |
| CN(C)CCCN(C(=O)c1ccc(S(=O)(=O)N2CCCc3ccccc32)cc1)c1nc2ccc(F)cc2s1 | 0% (inactive) |  |
| Cn1cc(CCC(=O)NC2CC2)c2ccccc21 | -3.64% (inactive) |  |
| CCOCc1c(C(=O)N2CCN(Cc3ccc(Br)s3)CC2)oc2ccccc12 | -5.2% (inactive) |  |
| CCNC(=O)NC(=O)C(C)OC(=O)c1cc(S(=O)(=O)N2CCCCCC2)ccc1OC (stereo not given) |  | 23.1 µM (active) |
| Cc1ccc(S(=O)(=O)N(C)CC(=O)NCC(c2ccc(F)cc2)N2CCOCC2)cc1 (stereo not given) | 1.93% (inactive) |  |
| C=CCn1c(CSc2nc3ccccc3s2)nnc1SCC(=O)NCc1ccco1 | 4.59% (inactive) |  |
| COc1cccc(C(=O)NCCS(=O)(=O)NCC2CCCO2)c1 (stereo not given) | 13.3% (inactive) |  |
| COc1ccc(C)cc1Nc1nc(C)nc2c1oc1ccccc12 |  | 5.17 µM (active) |
| CCC1(c2ccccc2)NC(=O)N(CC(=O)Nc2ccccc2C(=O)NC2CCCC2)C1=O (stereo not given) | 4.06% (inactive) |  |
| O=S(=O)(c1ccc(NC(=S)NN=C(C2CC2)C2CC2)cc1)N1CCOCC1 | 7.52% (inactive) |  |
| CCOc1ccc(C(=O)NCC(=O)N2CCN(c3ccc(C(F)(F)F)cn3)CC2)cc1 | 14.2% (inactive) |  |
| Cn1nnnc1SCC(=O)Nc1cccc(S(=O)(=O)N2CCCCC2)c1 | -0.942% (inactive) |  |
| COc1cc(NS(=O)(=O)c2ccccc2)ccc1-n1nc(C)cc1C | 1.2% (inactive) |  |
| CN(C)C(=O)CCc1ccc2c3c([nH]c2c1)[C@]1(CCc2ccccc2)[C@@H](C(=O)N2CCCCC2)C[C@H](CC(=O)NCCC2=CCCCC2)C(=O)N1CC3 | -29.9% (inactive) |  |
